Structures can show the parent of a compound that is named as a salt.
How the values were obtained:
Settings in all cases: treatment time: 24 h
[1] = test system: A549-ACTB-RAB5A; experiment: lowest phenotypically active concentration; higher = less potent
Procedure, shortened: (§1)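 The reporter lines, fifteen in total and built by gene editing in A549, HepG2 and WPMY1 cells, used BFP for segmentation alongside GFP and RFP/FusionRed markers. Each was treated at 0.3, 1, 3 or 9 µM for 24 h in four wells and then imaged live, with live-cell features normalised to solvent control wells. Deviation meant ≥3 of 4 wells beyond the 95th percentile of control Euclidean distances; reproducibility meant a median replicate Pearson correlation above the 95th percentile of non-replicates. Only conditions meeting both were scored as phenotypically active.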

[2] = test system: HepG2-ACTB-RAB5A; experiment: as above
Procedure, shortened: as §1

[3] = test system: A549-ACTB-RAB5A; experiment: phenotypically active (imaging signature differs from DMSO and reproducible) at any of 0.3-9 uM (binary (1 = active, 0 = inactive)); higher = active
Procedure, shortened: as §1

[4] = test system: A549-CANX-COX4; experiment: as above
Procedure, shortened: as §1

[5] = test system: A549-GM130-SQSTM1; experiment: as above
Procedure, shortened: as §1

[6] = test system: A549-TP53BP1-CLTA; experiment: as above
Procedure, shortened: as §1

[7] = test system: A549-TUBA1B-RELA; experiment: as above
Procedure, shortened: as §1

[8] = test system: HepG2-ACTB-RAB5A; experiment: as above
Procedure, shortened: as §1

[9] = test system: HepG2-CANX-COX4; experiment: as above
Procedure, shortened: as §1

[10] = test system: HepG2-GM130-SQSTM1; experiment: as above
Procedure, shortened: as §1

[11] = test system: HepG2-TP53BP1-CLTA; experiment: as above
Procedure, shortened: as §1

[12] = test system: HepG2-TUBA1B-RELA; experiment: as above
Procedure, shortened: as §1

[13] = test system: WPMY1-ACTB-RAB5A; experiment: as above
Procedure, shortened: as §1

[14] = test system: WPMY1-CANX-COX4; experiment: as above
Procedure, shortened: as §1

[15] = test system: WPMY1-GM130-SQSTM1; experiment: as above
Procedure, shortened: as §1

[16] = test system: WPMY1-TP53BP1-CLTA; experiment: as above
Procedure, shortened: as §1

[17] = test system: WPMY1-TUBA1B-RELA; experiment: as above
Procedure, shortened: as §1

[18] = test system: A549-GM130-SQSTM1; experiment: lowest phenotypically active concentration; higher = less potent
Procedure, shortened: as §1

[19] = test system: A549-TUBA1B-RELA; experiment: as above
Procedure, shortened: as §1

[20] = test system: WPMY1-GM130-SQSTM1; experiment: as above
Procedure, shortened: as §1

COc1cc2c(cc1NS(=O)(=O)c1ccc(Br)cc1C)n(C)c(=O)n2C
9 µM: lowest phenotypically active concentration [2]
active: phenotypically active [3] 1 | phenotypically active [4] 1 | phenotypically active [6] 1 | phenotypically active [8] 1 | phenotypically active [9] 1 | phenotypically active [10] 1 | phenotypically active [12] 1
3 µM: lowest phenotypically active concentration [1]
inactive: phenotypically active [5] 0 | phenotypically active [7] 0 | phenotypically active [11] 0 | phenotypically active [13] 0 | phenotypically active [14] 0 | phenotypically active [15] 0 | phenotypically active [16] 0 | phenotypically active [17] 0

CC1(C)O[C@@H]2C[C@H]3[C@@H]4C[C@H](F)C5=CC(=O)C=C[C@]5(C)[C@@]4(F)[C@@H](O)C[C@]3(C)[C@]2(C(=O)CO)O1 [fluocinolone acetonide]
active: phenotypically active [3] 1 | phenotypically active [4] 1 | phenotypically active [5] 1 | phenotypically active [6] 1 | phenotypically active [7] 1 | phenotypically active [13] 1
≤ 0.3 µM: lowest phenotypically active concentration [1] | lowest phenotypically active concentration [18] | lowest phenotypically active concentration [19]
inactive: phenotypically active [8] 0 | phenotypically active [9] 0 | phenotypically active [10] 0 | phenotypically active [11] 0 | phenotypically active [12] 0 | phenotypically active [14] 0 | phenotypically active [15] 0 | phenotypically active [16] 0 | phenotypically active [17] 0

Cc1cc(F)c(Nc2ncnc3cc(OCc4ccccc4)ccc23)cc1O
active: phenotypically active [3] 1 | phenotypically active [4] 1 | phenotypically active [5] 1 | phenotypically active [7] 1 | phenotypically active [14] 1 | phenotypically active [17] 1
inactive: phenotypically active [6] 0 | phenotypically active [8] 0 | phenotypically active [9] 0 | phenotypically active [10] 0 | phenotypically active [11] 0 | phenotypically active [12] 0 | phenotypically active [13] 0 | phenotypically active [15] 0 | phenotypically active [16] 0
9 µM: lowest phenotypically active concentration [1] | lowest phenotypically active concentration [18] | lowest phenotypically active concentration [19]

Cc1cc2c(F)c(Oc3ncnn4cc(OC[C@@H](C)OC(=O)[C@H](C)N)c(C)c34)ccc2[nH]1 [brivanib-alaninate]
inactive: phenotypically active [7] 0
active: phenotypically active [3] 1 | phenotypically active [4] 1 | phenotypically active [5] 1 | phenotypically active [6] 1 | phenotypically active [8] 1 | phenotypically active [9] 1 | phenotypically active [10] 1 | phenotypically active [11] 1 | phenotypically active [12] 1 | phenotypically active [13] 1 | phenotypically active [14] 1 | phenotypically active [15] 1 | phenotypically active [16] 1 | phenotypically active [17] 1
3 µM: lowest phenotypically active concentration [20]
9 µM: lowest phenotypically active concentration [1] | lowest phenotypically active concentration [18] | lowest phenotypically active concentration [2]

Nc1nccc(-c2ccc3noc(-c4ccc(Cl)cc4)c3c2)n1 [PIM-1 Inhibitor 2]
3 µM: lowest phenotypically active concentration [1] | lowest phenotypically active concentration [18]
9 µM: lowest phenotypically active concentration [20]
active: phenotypically active [3] 1 | phenotypically active [4] 1 | phenotypically active [5] 1 | phenotypically active [6] 1 | phenotypically active [11] 1 | phenotypically active [13] 1 | phenotypically active [14] 1 | phenotypically active [15] 1 | phenotypically active [16] 1 | phenotypically active [17] 1
inactive: phenotypically active [7] 0 | phenotypically active [8] 0 | phenotypically active [9] 0 | phenotypically active [10] 0 | phenotypically active [12] 0

C=C1C(=O)O[C@@H]2C=C(C)CCC=C(C)CC[C@@H]12 [Costunolide]
active: phenotypically active [3] 1 | phenotypically active [4] 1 | phenotypically active [8] 1 | phenotypically active [9] 1 | phenotypically active [10] 1 | phenotypically active [11] 1 | phenotypically active [13] 1 | phenotypically active [15] 1 | phenotypically active [16] 1 | phenotypically active [17] 1
9 µM: lowest phenotypically active concentration [1] | lowest phenotypically active concentration [2] | lowest phenotypically active concentration [20]
inactive: phenotypically active [5] 0 | phenotypically active [6] 0 | phenotypically active [7] 0 | phenotypically active [12] 0 | phenotypically active [14] 0

CN(C)c1ccc(/C=C2\C(=O)Nc3ccccc32)cc1
inactive: phenotypically active [8] 0 | phenotypically active [9] 0 | phenotypically active [17] 0
active: phenotypically active [3] 1 | phenotypically active [4] 1 | phenotypically active [5] 1 | phenotypically active [6] 1 | phenotypically active [7] 1 | phenotypically active [10] 1 | phenotypically active [11] 1 | phenotypically active [12] 1 | phenotypically active [13] 1 | phenotypically active [14] 1 | phenotypically active [15] 1 | phenotypically active [16] 1
3 µM: lowest phenotypically active concentration [18] | lowest phenotypically active concentration [20]
9 µM: lowest phenotypically active concentration [1] | lowest phenotypically active concentration [19]

CC(C)c1cnn2c(NCc3ccccc3)cc(NCCCCCCN)nc12 [BS 181 dihydrochloride]
9 µM: lowest phenotypically active concentration [1] | lowest phenotypically active concentration [19]
inactive: phenotypically active [5] 0 | phenotypically active [8] 0 | phenotypically active [9] 0 | phenotypically active [10] 0 | phenotypically active [11] 0 | phenotypically active [12] 0 | phenotypically active [13] 0 | phenotypically active [15] 0
active: phenotypically active [3] 1 | phenotypically active [4] 1 | phenotypically active [6] 1 | phenotypically active [7] 1 | phenotypically active [14] 1 | phenotypically active [16] 1 | phenotypically active [17] 1

COc1cc2ncnc(Nc3cccc(Br)c3)c2cc1OC
active: phenotypically active [3] 1 | phenotypically active [4] 1 | phenotypically active [5] 1 | phenotypically active [6] 1 | phenotypically active [7] 1 | phenotypically active [10] 1 | phenotypically active [11] 1 | phenotypically active [12] 1 | phenotypically active [14] 1 | phenotypically active [15] 1 | phenotypically active [16] 1
9 µM: lowest phenotypically active concentration [18] | lowest phenotypically active concentration [20]
3 µM: lowest phenotypically active concentration [1] | lowest phenotypically active concentration [19]
inactive: phenotypically active [8] 0 | phenotypically active [9] 0 | phenotypically active [13] 0 | phenotypically active [17] 0

O=S(=O)(c1cccc2c(O)nccc12)N1CCCNCC1 [HA 1100 hydrochloride]
9 µM: lowest phenotypically active concentration [19] | lowest phenotypically active concentration [2] | lowest phenotypically active concentration [20]
inactive: phenotypically active [5] 0 | phenotypically active [12] 0
3 µM: lowest phenotypically active concentration [1]
active: phenotypically active [3] 1 | phenotypically active [4] 1 | phenotypically active [6] 1 | phenotypically active [7] 1 | phenotypically active [8] 1 | phenotypically active [9] 1 | phenotypically active [10] 1 | phenotypically active [11] 1 | phenotypically active [13] 1 | phenotypically active [14] 1 | phenotypically active [15] 1 | phenotypically active [16] 1 | phenotypically active [17] 1

Cc1cccc(C)c1OCC(=O)N[C@@H](Cc1ccccc1)[C@@H](O)C[C@H](Cc1ccccc1)NC(=O)[C@H](C(C)C)N1CCCNC1=O [lopinavir]
active: phenotypically active [3] 1 | phenotypically active [4] 1 | phenotypically active [8] 1 | phenotypically active [12] 1 | phenotypically active [14] 1
inactive: phenotypically active [5] 0 | phenotypically active [6] 0 | phenotypically active [7] 0 | phenotypically active [9] 0 | phenotypically active [10] 0 | phenotypically active [11] 0 | phenotypically active [13] 0 | phenotypically active [15] 0 | phenotypically active [16] 0 | phenotypically active [17] 0
9 µM: lowest phenotypically active concentration [1] | lowest phenotypically active concentration [2]

CC(C)C(=O)SCCCCCCC(=O)Nc1nc(-c2ccccc2)cs1
9 µM: lowest phenotypically active concentration [19]
1 µM: lowest phenotypically active concentration [1] | lowest phenotypically active concentration [20]
inactive: phenotypically active [5] 0 | phenotypically active [6] 0 | phenotypically active [8] 0 | phenotypically active [10] 0 | phenotypically active [11] 0 | phenotypically active [12] 0
active: phenotypically active [3] 1 | phenotypically active [4] 1 | phenotypically active [7] 1 | phenotypically active [9] 1 | phenotypically active [13] 1 | phenotypically active [14] 1 | phenotypically active [15] 1 | phenotypically active [16] 1 | phenotypically active [17] 1

From the supplement of paper PMC7411054
